One assay concerns the target MAPK4. The assay can be described thus: pooled miR-30 sensor sort-seq; sequence = guide strand. As to conditions: shRNA.
As to TAAGTTTCTAATGTGTTGCAGG, the sensor-assay potency score (higher = more potent) is -0.429.
Take TGAACTTGAACAGCTCACCCTG: the sensor-assay potency score (higher = more potent) is -0.313.
Regarding TTGCTGTTGACACCTCTCTTTT, the sensor-assay potency score (higher = more potent) is -1.31.
Still for that read-out and setting: for TCTCCTAACACATTTGCTCTAT the value was -0.331.
With TTCTTCACAGCGACCTTCCGGC, the sensor-assay potency score (higher = more potent) was 0.22.
The same measure, in the same setting: for TTGCTGATTAGATTTAAGGTGC the value was -0.432; for TTAAAGAAAAAACAAAACCCAA, -1.11.

The target of a further assay is MAPKAPK2. The description is as above. Conditions: shRNA.
In the case of TTTGTTGATTGCATGATCCAAG, the sensor-assay potency score (higher = more potent) was -0.653.
With TTGATCTGCAGGCCGGACTTGA, the sensor-assay potency score (higher = more potent) is -0.944.
With TTCTCTTTCTGTGAATGCCTGG, the sensor-assay potency score (higher = more potent) was -0.0857.
Turning to TTGTAGTCATCGATGATGGCGT, the sensor-assay potency score (higher = more potent) was -0.252.
In the case of TTTATCTTGATCTGCTCGTAGT, the sensor-assay potency score (higher = more potent) was -0.523.
The same measure, in the same setting: for TTTTTATCTTGATCTGCTCGTA the value was 0.0929; for TCCTCTGATACTTCTGACCATT, -1.62.
For TTTTATCTTGATCTGCTCGTAG, the sensor-assay potency score (higher = more potent) amounted to 0.563.
For TTGATTGCATGATCCAAGGGTG, the sensor-assay potency score (higher = more potent) was -0.156.
Sequence TTGAAGATCTGCAAAACTTTGC returned a sensor-assay potency score (higher = more potent) of 0.0666.
TTTTTTATCTTGATCTGCTCGT came in with a sensor-assay potency score (higher = more potent) of 0.773.
The same measure, in the same setting: for TCGTACACATCCACGATCCGTA the value was 0.149.

In the next assay the target is MAPKAPK5. Described as above. Conditions: shRNA.
Regarding TTTACACAGACTCTAACTGGAC, the sensor-assay potency score (higher = more potent) was -0.371.
In the case of TAACTGGACCACTAATTCCAGC, the sensor-assay potency score (higher = more potent) is -1.31.
As for TTCAATAATCTGAACTATGTTT, the sensor-assay potency score (higher = more potent) is -0.32.
Consider ATAATCTGAACTATGTTTGGGT, for which the sensor-assay potency score (higher = more potent) came out at 0.519.
Same read-out and setting: for TTGCTCTTCTATCACCTGCTTC the value was -0.717; for TATGATGCCAGATTTCTCCTTC, 0.745.
Consider TTAGTCGATCTACTTTATCTGT, for which the sensor-assay potency score (higher = more potent) was -0.383.
Consider TAGTCGATCTACTTTATCTGTG, for which the sensor-assay potency score (higher = more potent) was -0.684.
As to TCTGACTCCACTCTTCCTCTGG, the sensor-assay potency score (higher = more potent) stood at 0.0951.
Regarding TATTCTTCTAAAATGGAAGTTT, the sensor-assay potency score (higher = more potent) was -0.731.
With TTTCTTCGCATATCCTTTGGGA, the sensor-assay potency score (higher = more potent) was -0.249.
As to TATCTGTGAATCCACGACCATT, the sensor-assay potency score (higher = more potent) is -1.59.

A further assay concerns the target MARCH9. Described as above. Conditions: shRNA.
As for TAGTACTCCTCCTCGTCGCCGT, the sensor-assay potency score (higher = more potent) is -0.394.
With TTGAAGATGCGGTAGACAGAGG, the sensor-assay potency score (higher = more potent) was -1.26.
For the sequence TACTTGAAGTAGCAGAGCTCAC, the sensor-assay potency score (higher = more potent) was -1.11.
For TGCAAGATTGTATAACCGCAGC, the sensor-assay potency score (higher = more potent) is -1.34.
With TAGCAGAGCTCACAGCTCCAGG, the sensor-assay potency score (higher = more potent) was -0.864.
On the same count and under the same terms, for TGCATCTCCTCCTATGTCCTTG the value was -0.947.
As to ATTTAGGACCTTCCACTGCTGG, the sensor-assay potency score (higher = more potent) is -1.22.
Turning to ATACATGCCGTAGCAGATCTGA, the sensor-assay potency score (higher = more potent) was -0.925.
For the sequence TGAAAGAGCAGATCCTGTCGTT, the sensor-assay potency score (higher = more potent) stood at 0.563.

Values taken from the OligoGym collection.
Also: reference of the scale not given here.
